The structures appear in SMILES notation. Compounds without any hit were thinned out: in the full panel of roughly 83,000, 20% have a hit.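 Treatment: one concentration, 48 hours, 96-well format. Scoring: percent growth, with anything below 10 considered active.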 Values without a mark were called inactive. Calls of active or inactive are those of the source.

In the assay the test system is A498 renal. The assay is described as follows: NCI-60 one-dose screen, 48 h (100 = growth as untreated, 0 = no growth, -100 = all killed). The conditions noted are these: 10 µM unless noted.
For the molecule `CC(=O)OC[C@H]1OC(Sc2sc(C(=O)c3ccc(C)cc3)c(N)c2-c2nc3ccccc3s2)[C@H](OC(C)=O)[C@@H](OC(C)=O)[C@@H]1OC(C)=O` (some centres undefined), the growth is 98.9%.

`COC1=C(C)C(=O)c2c(c(CCCl)c3n2CCC3O)C1=O` (centres undefined): the growth is -79.9% (active).

`Oc1ccc(C#CCOc2ccccc2)cc1CNCCN(Cc1ccccn1)Cc1ccccn1`: the growth was -21.8% (active).

As to `CCc1nnc(NC(=O)c2nnn(-c3ccccc3)c2-c2ccco2)s1`, the growth is 42.7%.

As for `CNc1nc2c(s1)C(c1cccc(F)c1)CC(=O)N2` (centres undefined), the growth is 69%.

`CC(=O)O.CN1[CH-]N(Cc2ccc(C#N)cc2)c2ccccc21.[Ag+]`: the growth is 99.7%.

For the molecule `O=C(Nc1ccc(F)cc1F)c1cc(F)ccc1O`, the growth was -37.5% (active).

As to `CCC(=O)Nc1ccc(-c2nc(-c3cccc(OC)c3)c(-c3ccnc(Br)c3)[nH]2)cc1`, the growth was 50.5%.

Take `CC/C=C\C[C@@H](O)C/C=C1/C(=O)C=C[C@H]1C/C=C\CCCC(=O)OC`: the growth was 97.4%.

As for `CC(=O)CC(c1ccccc1)c1c(C)[nH]c2ccccc12` (centres undefined), the growth is 88.1%.

Regarding `Cc1nc2cnc(N)c(C#Cc3cncc(C(=O)Nc4ccc(CN5CCN(C)CC5)c(C(F)(F)F)c4)c3)c2nc1C`, the growth was -81% (active).

For `COc1ccc(-c2nc(NCCO)[nH]c(=O)c2C#N)cc1`, the growth was 113%.

As to `COc1ccn2c(C(C)=O)cc(C(=O)c3ccc4c(c3)Sc3ccccc3N4)c2c1`, the growth was -17.8% (active).

Take `COC(=O)C(Cc1ccccc1)NC(=O)NC(=O)NC(=O)CI` (centres undefined): the growth was 124%.

Values taken from PubChem BioAssay (NCI).
